Results filed as inconclusive are left out. Activity calls are given as the source filed them. The calls were made as follows, unless noted: active = hit-call score of the fitted dose curve at least 0.9, where 1 is the maximum; inconclusive = response in the unintended direction; inactive = score below 0.9.
Tests used:
[1] = CCTE_Deisenroth_H295R-HTRF_384WELL_ESTRADIOL: CCTE's H295R-HTRF Assay Evaluation of Estradiol Concentration, Deisenroth Lab (AID 2284361; active = hit-call score of the fitted dose curve at least 0.9, where 1 is the maximum; inactive = score below 0.9); details: actives raise or lower the signal
Procedure, shortened: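 H295R cells exposed 48 h to chemicals at 0.001 - 100 uM final (nine points, triplicate); estradiol in conditioned medium measured by HTRF immunoassay, fitted bidirectionally versus DMSO. Viability by CellTiter-Glo on same plates.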

[2] = CCTE_Deisenroth_H295R-HTRF_384WELL_TESTOSTERONE: CCTE's H295R-HTRF Assay Evaluation of Testosterone Concentration, Deisenroth Lab (AID 2284373; active = hit-call score of the fitted dose curve at least 0.9, where 1 is the maximum; inactive = score below 0.9); details: actives raise or lower the signal
Procedure, shortened: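 H295R cells were acclimated 24 h, then exposed 48 h to nine concentrations (0.001–100 uM final) in technical triplicate, n=5. Testosterone in conditioned medium was measured by HTRF (em 620/665 nm). Fitting was bidirectional versus DMSO; CellTiter-Glo viability ran on the same plates.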

[3] = CCTE_Deisenroth_H295R-HTRF_384WELL_CTOX: Cytotoxicity Assessment in CCTE's H295R-HTRF Assay, Deisenroth Lab (AID 2284380)
Procedure, shortened: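 H295R adrenocortical carcinoma cells plated 24 h, then exposed 48 h to nine-point series 0.001–100 uM final, triplicate, n=5. ATP measured by CellTiter-Glo 2.0 luminescence on same plates after medium collection; loss versus DMSO.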

[4] = TOX21_p53_BLA_p2_viability: Viability Assessment in the Tox21 HCT-116 p53 Agonism Beta-lactamase Assay, Phase 2 (AID 2283591);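 also: compound exposure lasted 16 h at 37 °C; actives lower the ATP signal meaning cytotoxicity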
Procedure, shortened: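 Cytotoxicity readout: CellTiter-Glo ATP luminescence, 30 min at room temperature, after the beta-lactamase read. Cells were HCT116 exposed 16 h at 37C to compounds pin-transferred at 217-fold dilution from DMSO stocks.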

[5] = target: Cellular tumor antigen p53 (Homo sapiens) (UniProt P04637); test: TOX21_p53_BLA_p2_ratio: Tox21 HCT-116 p53 Agonism Beta-lactamase Assay, Ratio, Phase 2 (AID 2283592)
Procedure, shortened: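 An inducible beta-lactamase reporter in HCT116 cells signals p53 pathway activation. After 16 h chemical exposure at 37C, cells load CCF4-AM substrate for 2 h at room temperature; activity is the cleaved/uncleaved emission ratio relative to DMSO.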

[6] = TOX21_p53_BLA_p3_viability: Viability Assessment in the Tox21 HCT-116 p53 Agonism Beta-lactamase Assay, Phase 3 (AID 2283593);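 also: cells exposed to compound for 16 h before reading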
Procedure, shortened: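 Cellular ATP was quantified by CellTiter-Glo luminescence, read after 30 min at room temperature. Beforehand, HCT116 cells (4000/well) received compound 5 h post-seeding, 217-fold diluted from DMSO, then incubated 16 h at 37C.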

[7] = target: Cellular tumor antigen p53 (Homo sapiens) (UniProt P04637); test: TOX21_p53_BLA_p3_ratio: Tox21 HCT-116 p53 Agonism Beta-lactamase Assay, Ratio, Phase 3 (AID 2283596)
Procedure, shortened: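 HCT116 p53-bla cells (4000/well) given compound in DMSO (217-fold dilution) after 5 h, incubated 16 h at 37C. CCF4-AM substrate 2 h at room temperature; 460/530 nm emission ratio, gain fitted against DMSO.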

[8] = target: Cellular tumor antigen p53 (Homo sapiens) (UniProt P04637); test: TOX21_p53_BLA_p5_ratio: Tox21 HCT-116 p53 Agonism Beta-lactamase Assay, Ratio, Phase 5 (AID 2283599)
Procedure, shortened: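 Beta-lactamase reporter ratio (blue 460 nm over green 530 nm, 405 nm excitation) after 2 h CCF4-AM loading, in HCT-116 cells exposed 16 h at 37 C to compounds pinned at 217-fold dilution. Increases relative to DMSO baseline scored.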

[9] = target: Cellular tumor antigen p53 (Homo sapiens) (UniProt P04637); test: TOX21_p53_BLA_p4_ratio: Tox21 HCT-116 p53 Agonism Beta-lactamase Assay, Ratio, Phase 4 (AID 2283601)
Procedure, shortened: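 Signal is the blue/green (460nm/530nm) ratio of cleaved versus uncleaved CCF4-AM substrate, read after 2 h substrate loading. Cells were HCT116 carrying the p53-responsive beta-lactamase reporter, dosed 16 h at 37C, 5% CO2; CellTiter-Glo measured in parallel.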

[10] = CCTE_Harrill_HTTr_Apoptosis_MCF7: CCTE's 6-hour Apoptosis Assessment for the High-Throughput Transcriptomics (HTTr) Platform, in MCF-7 cells cultured in DMEM + 10% fetal bovine serum, Harrill Lab (AID 2284011; active = hit-call score of the fitted dose curve at least 0.9, where 1 is the maximum; inactive = score below 0.9)
Procedure, shortened: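 Cells are dosed with test chemicals at eight concentrations and imaged 6 hours later for caspase-3/7 activity using a green fluorogenic detection reagent. Activity is fitted in both directions against DMSO controls.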

[11] = CCTE_Harrill_HTTr_CellCount_MCF7: CCTE's Cell Proliferation Assessment for the High-Throughput Transcriptomics (HTTr) Platform, Harrill Lab (AID 2284012);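 also: count of Hoechst-stained nuclei per well by high-content imaging in MCF-7 cells; cells exposed to compound for six hours; intended direction is loss of nuclei count meaning fewer cells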
Procedure, shortened: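 Chemicals in eight-point dilution series are added to MCF-7 cells for six hours, nuclei are stained with Hoechst and imaged, and per-well nuclei counts are fitted in both directions relative to DMSO controls.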

Measured: AC50

Cellular tumor antigen p53 (Homo sapiens), sequence (P04637 whole entry, looked up): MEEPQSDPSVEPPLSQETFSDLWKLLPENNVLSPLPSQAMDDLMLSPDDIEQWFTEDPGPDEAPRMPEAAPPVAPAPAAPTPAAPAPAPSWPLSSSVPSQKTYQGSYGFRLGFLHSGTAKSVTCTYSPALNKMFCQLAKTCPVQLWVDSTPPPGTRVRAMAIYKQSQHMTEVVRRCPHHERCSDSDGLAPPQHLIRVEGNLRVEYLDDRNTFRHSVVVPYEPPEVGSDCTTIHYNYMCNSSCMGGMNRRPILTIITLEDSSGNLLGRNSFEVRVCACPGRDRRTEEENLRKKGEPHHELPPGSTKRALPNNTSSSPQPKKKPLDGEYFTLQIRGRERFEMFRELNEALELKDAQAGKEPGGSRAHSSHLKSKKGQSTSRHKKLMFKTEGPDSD

C[C@@H]1CC[C@@]2(OC1)O[C@H]1[C@@H](O)[C@H]3[C@@H]4CC[C@H]5C[C@@H](O[C@@H]6O[C@H](CO)[C@H](O[C@@H]7O[C@H](CO)[C@@H](O)[C@H](O[C@@H]8OC[C@@H](O)[C@H](O)[C@H]8O)[C@H]7O[C@@H]7O[C@H](CO)[C@@H](O)[C@H](O[C@@H]8O[C@H](CO)[C@@H](O)[C@H](O)[C@H]8O)[C@H]7O)[C@H](O)[C@H]6O)[C@H](O)C[C@]5(C)[C@H]4CC[C@]3(C)[C@H]1[C@@H]2C
active: [1] 88.2 µM | [2] 2.93 µM | [3] 6.26 µM

Cc1cccc2sc3nncn3c12
not listed: [1] | [2] | [3]
inactive: all other assays above
